Measurements: PubChem BioAssay (Tox21)
Inconclusive results are not listed. The source made the active and inactive calls. Unless noted, calls follow the shape of the dose curve; as a rule, active = well fitted curve in the direction sought with a large enough effect in the repeat runs; inconclusive = weak or mixed curves; inactive = no such curve, though single readings can be large; an effect the other way counts as inactive or inconclusive.

What was measured:
[1] = qHTS assay to identify small molecule antagonists of the thyroid receptor (TR) signaling pathway (AID 743065); also: series mostly up to about 70 µM; nearly all actives have a fitted effect of over 55% in size
How it was run: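 GH3.TRE-Luc rat pituitary cells (two TREs driving luciferase) were dosed with compound, then stimulated with 1 nM T3 (final) for 23.5 h at 37 C. ONE-Glo luminescence was the read-out, with CellTiter-Fluor fluorescence as the cytotoxicity counter-screen.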

[2] = tested on: thyroid hormone receptor (rat, GH3 cells); assay: qHTS assay to identify small molecule agonists of the thyroid receptor (TR) signaling pathway (AID 743066; calls by dose curve)
[3] = target: Estrogen receptor (Homo sapiens) (UniProt P03372); assay: qHTS assay to identify small molecule antagonists of the estrogen receptor alpha (ER-alpha) signaling pathway (AID 743069; active = well fitted curve in the direction sought with a large enough effect in the signal ratio in the repeat runs, not every such curve was filed as active; the % refers to the signal ratio)
Estrogen receptor (Homo sapiens), sequence (P03372 whole entry, looked up): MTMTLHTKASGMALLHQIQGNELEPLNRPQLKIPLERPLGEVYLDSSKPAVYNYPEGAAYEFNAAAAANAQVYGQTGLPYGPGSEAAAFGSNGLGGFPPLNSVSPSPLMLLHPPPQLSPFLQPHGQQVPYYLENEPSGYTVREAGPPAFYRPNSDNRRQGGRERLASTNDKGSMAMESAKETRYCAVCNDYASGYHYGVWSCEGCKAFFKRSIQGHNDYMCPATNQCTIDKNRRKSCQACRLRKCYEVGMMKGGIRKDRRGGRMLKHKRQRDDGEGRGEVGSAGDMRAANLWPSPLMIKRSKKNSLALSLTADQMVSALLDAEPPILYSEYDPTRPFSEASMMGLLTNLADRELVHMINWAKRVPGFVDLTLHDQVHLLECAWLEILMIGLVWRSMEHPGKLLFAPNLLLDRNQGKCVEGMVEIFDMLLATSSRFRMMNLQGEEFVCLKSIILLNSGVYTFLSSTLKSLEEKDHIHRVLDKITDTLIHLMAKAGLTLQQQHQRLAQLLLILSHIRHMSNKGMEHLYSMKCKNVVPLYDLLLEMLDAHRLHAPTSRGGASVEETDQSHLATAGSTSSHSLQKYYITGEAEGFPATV
How it was run: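 HEK293 ER-alpha-UAS-bla GripTite cells, held overnight in 2% charcoal-stripped FBS, 5,000 cells/well, preincubated 4 h, then compound plus 17beta-estradiol for 18 h at 37C. Beta-lactamase read by LiveBLAzer B/G FRET substrate, 2 h at room temperature.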

[4] = qHTS assay to identify small molecule antagonists of the estrogen receptor alpha (ER-alpha) signaling pathway - cell viability counter screen (AID 743074; calls by dose curve;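 also: HEK293 cells carrying ER-alpha-UAS-bla reporter stimulated with 17beta-estradiol; nearly all actives have a fitted effect of over 45% in size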)
[5] = target: Estrogen receptor (Homo sapiens) (UniProt P03372); assay: qHTS assay to identify small molecule agonists of the estrogen receptor alpha (ER-alpha) signaling pathway (AID 743075; calls by dose curve)
[6] = target: Estrogen receptor (Homo sapiens) (UniProt P03372); assay: qHTS assay to identify small molecule agonists of the estrogen receptor alpha (ER-alpha) signaling pathway using the BG1 cell line (AID 743079); also: nearly all actives have a fitted effect of over 20% in size
[7] = qHTS assay to identify small molecule antagonists of the estrogen receptor alpha (ER-alpha) signaling pathway using the BG1 cell line (AID 743080; calls by dose curve;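 also: BG1 cells stimulated with 17beta-estradiol alongside compound; series mostly up to about 70 µM; nearly all actives have a fitted effect of over 25% in size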)
How it was run: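 Luminescence from a 4×ERE-luciferase reporter in BG1-Luc-4E2 cells served as read-out. Cells, pre-cultured 5 days in stripped-serum phenol-red-free medium, were exposed to compound with 17beta-estradiol co-stimulation for 21.5 h at 37 C.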

[8] = qHTS assay to identify small molecule antagonists of the estrogen receptor alpha (ER-alpha) signaling pathway using the BG1 cell line - cell viability counter screen (AID 743081);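 also: compound given together with 17beta-estradiol as the ER stimulus; series mostly up to about 70 µM; nearly all actives have a fitted effect of over 45% in size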
[9] = target: Aromatase (Homo sapiens) (UniProt P11511); assay: qHTS assay to identify aromatase inhibitors (AID 743083); also: series mostly up to about 70 µM; nearly all actives have a fitted effect of over 55% in size
Aromatase (Homo sapiens), sequence (P11511 whole entry, looked up): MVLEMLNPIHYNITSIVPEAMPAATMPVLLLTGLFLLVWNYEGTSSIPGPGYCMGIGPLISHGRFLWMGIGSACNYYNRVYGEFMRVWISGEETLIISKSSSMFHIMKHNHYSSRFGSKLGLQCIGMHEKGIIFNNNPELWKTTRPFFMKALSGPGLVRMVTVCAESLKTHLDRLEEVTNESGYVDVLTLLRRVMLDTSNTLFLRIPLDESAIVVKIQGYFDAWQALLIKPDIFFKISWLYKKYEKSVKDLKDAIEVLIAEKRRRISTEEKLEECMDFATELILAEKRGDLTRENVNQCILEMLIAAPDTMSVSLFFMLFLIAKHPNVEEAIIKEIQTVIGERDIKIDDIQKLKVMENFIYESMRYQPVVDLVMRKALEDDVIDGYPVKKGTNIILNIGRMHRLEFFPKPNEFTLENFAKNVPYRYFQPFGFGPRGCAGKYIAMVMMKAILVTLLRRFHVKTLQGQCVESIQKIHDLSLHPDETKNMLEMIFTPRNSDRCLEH

[10] = qHTS assay to identify aromatase inhibitors - cell viability counter screen (AID 743084);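 also: cells stimulated with testosterone during compound exposure; nearly all actives have a fitted effect of over 55% in size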
[11] = target: Aryl hydrocarbon receptor (Homo sapiens) (UniProt P35869); assay: qHTS assay to identify small molecule that activate the aryl hydrocarbon receptor (AhR) signaling pathway (AID 743085);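 also: HG2L7.5c1 human HepG2 liver cells with stably integrated DRE-driven firefly reporter; series mostly up to about 70 µM; nearly all actives have a fitted effect of over 15% in size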
Aryl hydrocarbon receptor (Homo sapiens), sequence (P35869 whole entry, looked up): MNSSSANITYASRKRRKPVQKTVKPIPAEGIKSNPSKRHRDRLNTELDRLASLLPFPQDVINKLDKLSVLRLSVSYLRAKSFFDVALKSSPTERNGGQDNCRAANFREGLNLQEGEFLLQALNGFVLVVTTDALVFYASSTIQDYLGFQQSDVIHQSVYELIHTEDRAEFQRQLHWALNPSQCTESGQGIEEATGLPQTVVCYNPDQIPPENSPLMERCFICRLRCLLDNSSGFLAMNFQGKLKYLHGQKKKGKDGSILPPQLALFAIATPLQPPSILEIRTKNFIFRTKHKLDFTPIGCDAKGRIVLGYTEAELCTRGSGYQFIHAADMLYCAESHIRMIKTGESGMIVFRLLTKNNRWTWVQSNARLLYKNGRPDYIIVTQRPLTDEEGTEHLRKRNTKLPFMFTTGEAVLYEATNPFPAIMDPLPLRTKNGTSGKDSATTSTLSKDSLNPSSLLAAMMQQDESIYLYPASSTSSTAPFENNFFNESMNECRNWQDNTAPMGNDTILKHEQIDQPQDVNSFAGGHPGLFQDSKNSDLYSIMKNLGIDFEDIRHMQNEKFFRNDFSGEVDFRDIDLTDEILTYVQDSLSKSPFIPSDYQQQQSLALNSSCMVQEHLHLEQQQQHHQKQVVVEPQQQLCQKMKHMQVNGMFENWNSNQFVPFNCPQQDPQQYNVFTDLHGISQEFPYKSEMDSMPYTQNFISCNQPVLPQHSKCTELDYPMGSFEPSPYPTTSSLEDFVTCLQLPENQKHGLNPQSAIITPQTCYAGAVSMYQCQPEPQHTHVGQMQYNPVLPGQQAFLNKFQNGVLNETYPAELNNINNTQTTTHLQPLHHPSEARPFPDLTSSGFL
How it was run: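 Stably transfected human liver carcinoma cells (HG2L7.5c1; 20 DRE-firefly luciferase) were incubated 5 h, dosed, and kept 24 h at 37C. Agonism was scored from increased luciferase luminescence.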

[12] = qHTS assay to identify small molecule that activate the aryl hydrocarbon receptor (AhR) signaling pathway - cell viability counter screen (AID 743086);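 also: HepG2 liver cells carrying the AhR DRE luciferase reporter; series mostly up to about 70 µM; nearly all actives have a fitted effect of over 45% in size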
How it was run: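 HepG2-AhR-luc (HG2L7.5c1) cells, 4000/well, treated 24 h at 37 C with compound; viability measured as CellTiter-Fluor fluorescence after 30 min in the same wells as the luciferase read.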

[13] = target: Peroxisome proliferator-activated receptor gamma (Homo sapiens) (UniProt P37231); assay: qHTS assay to identify small molecule agonists of the peroxisome proliferator-activated receptor gamma (PPARg) signaling pathway (AID 743094; active = well fitted activation curve with a large enough effect in the signal ratio in the repeat runs, not every such curve was filed as active; the % refers to the signal ratio)
Peroxisome proliferator-activated receptor gamma (Homo sapiens), sequence (P37231 whole entry, looked up): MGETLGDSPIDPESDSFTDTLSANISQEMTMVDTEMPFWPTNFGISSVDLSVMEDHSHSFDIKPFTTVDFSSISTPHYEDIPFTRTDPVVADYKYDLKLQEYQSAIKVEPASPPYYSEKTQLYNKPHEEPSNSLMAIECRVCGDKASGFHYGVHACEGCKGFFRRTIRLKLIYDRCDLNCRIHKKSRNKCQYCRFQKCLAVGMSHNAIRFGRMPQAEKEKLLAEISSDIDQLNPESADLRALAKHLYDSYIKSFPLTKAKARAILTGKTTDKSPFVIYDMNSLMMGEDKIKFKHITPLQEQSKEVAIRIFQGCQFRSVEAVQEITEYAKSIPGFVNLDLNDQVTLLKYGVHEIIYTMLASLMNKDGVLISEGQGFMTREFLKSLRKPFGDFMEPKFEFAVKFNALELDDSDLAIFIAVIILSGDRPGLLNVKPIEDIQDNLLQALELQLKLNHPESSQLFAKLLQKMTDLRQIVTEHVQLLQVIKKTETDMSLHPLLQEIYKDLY
How it was run: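 Compounds dissolved in DMSO were added to PPARg UAS-bla HEK293H cells for 17 h at 37C, and reporter expression was quantified by fluorescence intensity after 1 h with LiveBLAzer B/G FRET substrate.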

[14] = target: Peroxisome proliferator-activated receptor gamma (Homo sapiens) (UniProt P37231); assay: qHTS assay to identify small molecule antagonists of the peroxisome proliferator-activated receptor gamma (PPARg) signaling pathway (AID 743191; calls by dose curve; also: series mostly up to about 63 µM; nearly all actives have a fitted effect of over 30% in size)
How it was run: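 GeneBLAzer PPARg UAS-bla HEK293H cells, 5 h post-plating, exposed to compounds 17 h at 37C. LiveBLAzer B/G FRET substrate added for 1 h at room temperature; beta-lactamase reporter read by fluorescence intensity.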

[15] = qHTS assay to identify small molecule antagonists of the peroxisome proliferator-activated receptor gamma (PPARg) signaling pathway - cell viability counter screen (AID 743194); also: nearly all actives have a fitted effect of over 55% in size
How it was run: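 Cytotoxicity counter screen in PPARg-bla HEK293H cells, same wells as reporter assay. Compounds plus 50 nM rosiglitazone (final) for 17 h at 37 C, then viability read by CellTiter-Glo luminescence.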

[16] = qHTS assay for small molecule agonists of the antioxidant response element (ARE) signaling pathway - cell viability counter screen (AID 743203; calls by dose curve; also: nearly all actives have a fitted effect of over 55% in size)
How it was run: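 Following 16 hrs of compound treatment at 37C, HepG2 cells with an ARE-controlled beta-lactamase gene were lysed with CellTiter-Glo. Luminescence was read after 30 min at room temperature.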

[17] = qHTS assay for small molecule activators of the heat shock response signaling pathway - cell viability counter screen (AID 743209); also: nearly all actives have a fitted effect of over 50% in size
How it was run: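 Readout: CellTiter-Glo luminescence, 30 min at room temperature. System: HSE-bla HeLa cells, 1500/well, plated overnight. Treatment: compounds in DMSO, 5 h at 37 C.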

[18] = qHTS assay for small molecule activators of the heat shock response signaling pathway (AID 743210; active = well fitted activation curve with a large enough effect in the signal ratio in the repeat runs, with a control signal flat, not every such curve was filed as active; the % refers to the signal ratio; also: series mostly up to about 63 µM)
How it was run: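 HSE-bla HeLa cells (beta-lactamase reporter under heat shock response elements), plated overnight, then exposed to compounds 5 h at 37 C; LiveBLAzer B/G FRET substrate added, 2.5 h at room temperature, fluorescence intensity read.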

[19] = qHTS assay to identify small molecule agonists of the peroxisome proliferator-activated receptor delta (PPARd) signaling pathway - cell viability counter screen (AID 743211); also: nearly all actives have a fitted effect of over 55% in size
How it was run: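 In the same wells used for beta-lactamase reporter measurement, cytotoxicity is scored by CellTiter-Glo. HEK293H PPARd-bla cells receive compound for 17 h at 37C following a 5 h settling period.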

[20] = qHTS assay for small molecule agonists of the antioxidant response element (ARE) signaling pathway (AID 743202; active = well fitted activation curve with a large enough effect in the signal ratio in the repeat runs, not every such curve was filed as active; the % refers to the signal ratio)
How it was run: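 ARE-bla HepG2 cells (beta-lactamase reporter under the antioxidant response element), plated 5 hours, then exposed to compounds 16 hours at 37 C. LiveBLAzer B/G FRET substrate added for 2 hours at room temperature; fluorescence intensity read.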

Measured: Potency

Cc1ccccc1C#N
not listed: [20]
inactive: all other assays above

COC(=O)c1ccc(C(=O)O)cc1
inactive: all assays above

Nc1ccc(C(=O)NCC(=O)O)cc1
inactive: all assays above

C=CCn1cc[n+](C)c1
inactive: all assays above

CC(O)CCCCn1c(=O)c2c(ncn2C)n(C)c1=O (stereo not drawn)
not listed: [15]
inactive: all other assays above

C/C=C/C(=O)CCCC
not listed: [15] | [20]
inactive: all other assays above

CN1CCN(C(=O)C2CCCCC2)CC1
not listed: [16]
inactive: all other assays above

CC/C=C\CCCCCCCCCCOC(C)=O
not listed: [14] | [17]
inactive: all other assays above
